# Bioassay records: PubChem, National Center for Advancing Translational Sciences (NCATS)
# Sampled rows, rich in hits. Any-hit rate of the full collection: about 3.2%.
# Lamin A splicing = qHTS Assay for Modulators of Lamin A Splicing. HeLa LMNA splicing GFP/RFP minigene ratio, 48 h. Potency, µM (highest dose often 46.1 µM), inactives show at the top dose ratio change, negative = inhibition, actives largely listed as inhibitors. AID 1487, 2009. 200,000 tested, 0.01% active; active = well fitted inhibition curve with a large enough effect in the signal ratio, with a control signal flat, not every such curve was filed as active; inconclusive = small, poorly fitted or top-dose-only effect, or effect the other way, or a change in a side signal; the % refers to the signal ratio; note: potency is the fitted concentration of half-maximal effect; % is set by controls: 0 for no effect and ±100 for the full control effect
#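 S3 HeLa cells stably expressing lamin A-EGFP splicing minigene plus DsRed2, 600 cells/well, 48 h compound exposure at 37C. Laser-scanning cytometry; analysed as GFP (500-530 nm)/RFP (575-640 nm) total intensity ratio; 0.5% DMSO vehicle.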
# Tau ThT inhib = qHTS for Inhibitors of Tau Fibril Formation, Thioflavin T Binding. Microtubule-associated protein tau (Homo sapiens), P10636. recombinant tau K18 P301L, heparin-induced fibrillization, ThT fluorescence. Potency, µM (titrated, usually from 57.4 µM), for inactives: at the top dose activity, negative = inhibition, hits mostly inhibitors. 270,000 tested, 2.1% active. AID 1460, 2008; note: potency is the fitted concentration of half-maximal effect; % is set by controls: 0 for no effect and ±100 for the full control effect; nearly all actives have a fitted effect of over 55% in size
#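 K18 P301L tau (15 uM + 0.24 uM Alexa 594-tagged), heparin 20 uM, NaOAc pH 7, 6 h 37 C; ThT 30 uM, 1 h RT, ex 450/em 510 nm.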
# KDM4E inh = qHTS Assay for Inhibitors of Human Jumonji Domain Containing 2E (JMJD2E); Lysine-specific demethylase 4E (Homo sapiens), B2RXH2; JMJD2E catalytic domain, FDH-coupled NADH fluorescence (FDH is formaldehyde dehydrogenase); Potency, µM (highest dose often 57.1 µM), for inactives: at the top dose activity change, negative = inhibition, hits mostly inhibitors; 230,000 tested, 1.6% active; AID 2147, 2009; active = well fitted inhibition curve with a large enough effect, not every such curve was filed as active; inconclusive = small, poorly fitted or top-dose-only effect, or another doubt; inactive = no such curve, though single readings can be large or run the other way;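 note: potency is the fitted concentration of half-maximal effect; 0% = wells with enzyme and -100% = buffer wells without enzyme; nearly all actives have a fitted effect of over 50% in size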
# Tau fibril FP = qHTS for Inhibitors of Tau Fibril Formation, Fluorescence Polarization. Potency, µM (top dose mostly 57.7 µM), for the others: top-dose activity, negative = inhibition, hits mostly inhibitors. 280,000 tested, 0.39% active. Microtubule-associated protein tau (Homo sapiens), P10636. K18 P301L tau heparin fibrillization, Alexa594 FP, 6 h; note: potency is the fitted concentration of half-maximal effect; % is set by controls: 0 for no effect and ±100 for the full control effect; nearly all actives have a fitted effect of over 55% in size
#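 Recombinant K18 P301L […], labeled with Alexa 594 at 0.24 uM over 15 uM unlabeled; heparin inducer 20 uM final; 37 C, 6 hr; FP endpoint.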
# CBFb-RUNX1 inh = qHTS Assay for Compounds Blocking the Interaction Between CBF-beta and RUNX1 for the Treatment of Acute Myeloid Leukemia | Runt-related transcription factor 1 (Homo sapiens) + Core-binding factor subunit beta … | AlphaScreen CBFb-His/RUNX1-biotin binding, biochemical | Potency, µM (top dose mostly 59.8 µM), for inactives: at the top dose activity, negative = inhibition, most hits filed as inhibitors | 230,000 tested, under 10 active | AID 1477, 2009; note: % of control where 0% means no effect
# Target sequence (Q01196 whole entry, looked up): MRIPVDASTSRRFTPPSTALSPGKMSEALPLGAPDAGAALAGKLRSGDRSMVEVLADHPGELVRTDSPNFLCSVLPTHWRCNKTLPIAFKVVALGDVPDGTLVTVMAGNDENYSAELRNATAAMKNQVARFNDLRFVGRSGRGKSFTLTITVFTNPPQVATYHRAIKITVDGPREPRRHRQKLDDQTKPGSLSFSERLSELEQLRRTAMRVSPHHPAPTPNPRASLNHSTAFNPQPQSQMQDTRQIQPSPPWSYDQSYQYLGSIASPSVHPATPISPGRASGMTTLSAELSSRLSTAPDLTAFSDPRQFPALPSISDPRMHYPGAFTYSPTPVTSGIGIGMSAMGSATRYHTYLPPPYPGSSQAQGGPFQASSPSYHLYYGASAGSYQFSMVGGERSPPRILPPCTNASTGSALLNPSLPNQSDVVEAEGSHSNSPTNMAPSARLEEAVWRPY
# Target sequence (Q13951 whole entry, looked up): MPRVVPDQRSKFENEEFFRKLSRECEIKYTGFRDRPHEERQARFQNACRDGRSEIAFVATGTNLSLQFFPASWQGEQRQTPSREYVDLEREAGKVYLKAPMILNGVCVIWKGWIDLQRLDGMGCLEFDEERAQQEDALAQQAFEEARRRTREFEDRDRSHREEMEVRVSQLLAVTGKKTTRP
#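 CBFb-His/RUNX1-biotin, 30 nM each, preincubated 20 min RT; compound 15 min RT; Ni + streptavidin beads 50 ng each, 90 min RT; AlphaScreen read.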
# Tau fluor cs = Counterscreen qHTS for Inhibitors of Tau Fibril Formation, Fluorescence Polarization | tau K18 P301L Alexa594 fluorescence, heparin fibrillization | Potency, µM (titrated, usually from 57.7 µM), for inactives: at the highest dose activity change, negative = decrease | 280,000 tested, 0.93% active; note: potency is the fitted concentration of half-maximal effect; % is set by controls: 0 for no effect and ±100 for the full control effect; nearly all actives have a fitted effect of over 55% in size
#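 Human tau K18 P301L (15 uM unlabeled, 0.24 uM Alexa 594-labeled) in 100 mM sodium acetate pH 7 with 20 uM heparin, 6 hr at 37 C. ThT 30 uM added, 1 hr ambient; Alexa 594 FP and total fluorescence read at 555/632 nm.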
# An asterisk follows results filed as active; ? = inconclusive; / = not tested or not shown; [ ] = remark or other dose. Unless noted, calls come from the whole dose curve; as a rule, active = well fitted curve in the direction sought with a large enough effect; inconclusive = small, poorly fitted or top-dose-only effect, or another doubt; inactive = no such curve, though single readings can be large; an effect the other way counts as inactive or inconclusive.
SMILES,Lamin A splicing,Tau ThT inhib,KDM4E inh,Tau fibril FP,CBFb-RUNX1 inh,Tau fluor cs
Cc1cc(C(=O)N/N=C/C=C/c2ccc([N+](=O)[O-])cc2)n[nH]1,-3%[46 µM],1.8µM*,-7%,0%,8%,-18%
CCOC(=O)c1sc(NC(C)=O)cc1C,-15%,-4%,6%,-6%,3%,-2%
O=C1c2ccccc2C2=Nc3ccccc3SC(c3cccc(F)c3)C12 (centres undefined),?,13µM*,2%,?,/,13µM*[quencher]
COc1cc(/C=N/Nc2nc3ccccc3o2)cc(OC)c1O,4%,14µM*,?,8%,-3%,?
N#CC1=C(N)NC(SCC(=O)c2ccc(Cl)cc2)=C(C#N)C12CCCC2,-11%,?,-9%,14%,-19%,16µM*[quencher]
CCc1ccc(CNC(=O)c2ccc(NC(=O)N3CC(C)Sc4ccccc43)cc2)cc1 (centres undefined),/,8%,/,?,/,-21%
CCCCCCC(=O)Nc1nc(C)c(-c2csc(Nc3cc(OC)ccc3OC)n2)s1,5%,?,-21%,?,-28%,?
COC(C1CCCCC1)C(C)C(OCc1cccc(Br)c1)C(C)CO (centres undefined),/,-8%[11.5 µM],/,3%[11.6 µM],14%[13.1 µM],-14%[11.6 µM]
CCC1c2ccc(C)n2CCN1C(=O)Nc1ccccc1C(=O)OC (centres undefined),1%,?,?,?,2%,-13%
COCc1cc(C)nc(OCC(=O)N/N=C/c2ccccc2O)c1C#N,?,-1%,25µM*,-3%,-4%,3%
O=C1NC2=C(C(=O)c3ccccc32)C(c2ccccc2)N1 (centres undefined),7%,22µM*,-4%,?,2%,-22%
COc1ccc(/C=N/NC(=O)c2cccc([N+](=O)[O-])c2)cc1OC(=O)c1ccc(C)cc1,11%,-11%,0%,-1%,-12%,?
COc1cc(SSc2cc(OC)cc([N+](=O)[O-])c2N)c(N)c([N+](=O)[O-])c1,/,/,2.5µM*,?,-17%,?
Cc1cc(C)c2c(=O)n(CC(=O)N3CCC(N4CCCCC4)CC3)sc2n1,1%,25µM*,?,25µM*,-2%,?
COc1ccccc1NC(=O)c1sc2nc(C)c(C(=O)Nc3ccc(C)cc3C)c(-c3ccc(C)o3)c2c1N,/,?,/,-9%,/,?
O=[N+]([O-])c1cc(-c2ccc(/C=N/c3nc4ccccn4c3-c3ccco3)o2)ccc1Cl,-10%,11µM*,?,?,?,25µM*[quencher]
Cc1cc(=O)oc2cc(OCC(=O)N/N=C/c3cc([N+](=O)[O-])ccc3O)ccc12,-11%,3.5µM*,?,-7%,-12%,-19%
Cc1cccc(N=C2NC(=O)/C(=C/C=C/c3ccco3)S2)c1,?,5µM*,?,-9%,?,-28%
CC(C)CN1C(=O)/C(=C(/C#N)C(=O)NC2CCCCC2)c2ccccc21,?,18µM*,-4%,?,18%,-13%
CC(C)(C)c1ccc(Oc2ccc(NC(=O)c3cccs3)cn2)cc1,/,1%,-11%,28µM*,2%,?
O=[N+]([O-])c1cc(Cl)cc(/C=N\Nc2ccccn2)c1O,?,8.9µM*,-6%,-12%,-15%,18µM*[quencher]
CCCCOC(=O)c1ccc(NC(=O)Nc2ccc(OC)c(OC)c2)cc1,6%,?,4%,-9%,-9%,6.3µM*[quencher]
O=C(C(NS(=O)(=O)c1cccs1)c1ccccc1)N1CCN(c2ccccc2)CC1 (centres undefined),1%,?,-3%,1%,-4%,-17%
